According to PubChem BioAssay AID624094 (National Center for Advancing Translational Sciences (NCATS), 2012):
Results filed as inconclusive are left out. Activity calls are given as the source filed them. The call rests on the fitted dose curve; in most records, active means well fitted inhibition curve with a large enough effect; inconclusive means small, poorly fitted or top-dose-only effect; inactive means flat fitted curve, though single readings scatter.

Biological target: Dual specificity protein kinase CLK4 (Homo sapiens) (UniProt Q9HAZ1)
Experiment: Confirmation Assay for Inhibitors of Clk4 (Kinase-Glo Assay): KU probe
Conditions: recombinant Clk4, Kinase-Glo ATP luminescence; series mostly up to 76.9 µM
Outline: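 RS repeat peptide (100 uM) and ATP (1 uM) phosphorylated by 25 nM Clk4 (final) in Tris pH 7.5 with MgCl2, EGTA, DTT and Triton X-100. After 4.5 h at room temperature, remaining ATP read as Kinase-Glo luminescence.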

Dual specificity protein kinase CLK4 (Homo sapiens), sequence (Q9HAZ1 whole entry, looked up): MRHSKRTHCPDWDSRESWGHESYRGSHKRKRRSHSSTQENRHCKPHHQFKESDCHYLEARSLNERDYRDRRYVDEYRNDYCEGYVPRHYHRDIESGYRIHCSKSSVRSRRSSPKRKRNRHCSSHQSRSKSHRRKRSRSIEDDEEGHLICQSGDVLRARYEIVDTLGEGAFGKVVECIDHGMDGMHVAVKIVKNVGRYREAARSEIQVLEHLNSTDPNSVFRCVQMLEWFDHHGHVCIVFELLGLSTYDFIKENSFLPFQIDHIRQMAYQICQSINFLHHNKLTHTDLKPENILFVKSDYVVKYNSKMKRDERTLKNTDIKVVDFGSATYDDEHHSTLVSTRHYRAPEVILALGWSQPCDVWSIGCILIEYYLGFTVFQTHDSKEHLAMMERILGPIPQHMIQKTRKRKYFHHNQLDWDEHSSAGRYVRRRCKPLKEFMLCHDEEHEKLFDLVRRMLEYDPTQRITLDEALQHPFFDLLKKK

Potency, inactive:
CN(C)c1ccc(-c2nccc(NCc3ccc(Cl)cc3)n2)cc1
Cc1noc(C)c1-c1nccc(NCc2ccc(Cl)c(Cl)c2)n1
Cc1noc(C)c1-c1ncccn1

Potency, active:
Brc1cc(Br)cc(CNc2nccc(-c3ccc4c(c3)OCO4)n2)c1 0.0368 µM
Fc1ccc(CNc2ccnc(-c3ccc4c(c3)OCO4)n2)cc1F 18.4 µM
c1cc(-c2ccoc2)nc(-c2ccc3c(c2)OCO3)n1 4.12 µM
Clc1cc(Cl)cc(CNc2ncncc2-c2ccc3c(c2)OCO3)c1 0.13 µM
CCCN(C)c1ncnc2ccc(-c3ccc4c(c3)OCO4)cc12 0.0582 µM
O=C(O)c1ccc(-c2ccc3ncnc(NCC4CCCO4)c3c2)o1 (stereo not drawn) 0.654 µM
Clc1cncc(CNc2ccnc(-c3ccc4c(c3)OCO4)n2)c1 16.4 µM
c1nc(NCC2CCCCO2)c2cc(-c3ccc4c(c3)OCO4)ccc2n1 (stereo not drawn) 0.0292 µM
Cc1c(-c2ccnc(NCc3cccnc3)n2)sc(=O)n1C 0.0463 µM
Fc1ccc(CNc2ccnc(-c3ccc4c(c3)OCO4)n2)cc1Cl 5.19 µM
Fc1cc(CNc2ccnc(-c3ccc4c(c3)OCO4)n2)ccc1Cl 13 µM
O=C(O)c1ccc(-c2ccc3ncnc(NCc4nccs4)c3c2)o1 0.923 µM
Clc1ccc(CNc2ncncc2-c2ccc3c(c2)OCO3)cc1Cl 0.582 µM
c1nc(NCC2CCCOC2)c2cc(-c3ccc4c(c3)OCO4)ccc2n1 (stereo not drawn) 0.0654 µM
c1cncc(CNc2ccnc(-c3ccc4cn[nH]c4c3)n2)c1 0.292 µM
Cc1csc(CNc2ncnc3ccc(-c4ccc(CO)o4)cc23)n1 0.923 µM
COc1ccc(CNc2ccnc(-c3cccc(C#N)c3)n2)cc1 9.23 µM
c1nc(NCC2CCOC2)c2cc(-c3ccc4c(c3)OCO4)ccc2n1 (stereo not drawn) 0.0582 µM
c1cncc(CNc2ccnc(-c3ccc4ccccc4c3)n2)c1 14.6 µM
c1cc(-c2ccoc2)nc(-c2ccoc2)n1 5.82 µM
Brc1ccc(CNc2nccc(-c3ccc4c(c3)OCO4)n2)cc1Br 0.0823 µM
Clc1ccc(CNc2ccnc(-c3cccnc3)n2)cc1Cl 13 µM
c1coc(CNc2ncnc3ccc(-c4ccc5c(c4)OCO5)cc23)c1 0.0463 µM
c1cncc(CNc2nccc(-c3ccc4c(c3)OCO4)n2)c1 0.0232 µM
COc1ccc(-c2ccnc(NCc3ccc(Cl)c(Cl)c3)n2)cc1OC 26 µM
